# According to PubChem BioAssay (Tox21):
# Unmarked numbers belong to inactive results. Inconclusive results are not listed. Where a call stands in place of a potency, no number is given. Active and inactive are the calls of the source. Unless noted, the call rests on the fitted dose curve; in most records, active means well fitted curve in the direction sought with a large enough effect in the repeat runs; inconclusive means weak or mixed curves; inactive means no such curve, though single readings can be large; an effect the other way counts as inactive or inconclusive.
# Legend:
# [1] = qHTS assay to identify small molecule antagonists of the estrogen related receptor (ERR) signaling pathway - cell viability counter screen (AID 1224818);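 further: series mostly up to about 46 µM; viability measured after 17.5 h of compound exposure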
# Procedure, shortened: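 In the same ERR cell assay, compound-treated wells (17.5 h, 37 C) were multiplexed with a fluorogenic viability reagent, CellTiter-Fluor, read after 30 min to flag cytotoxic substances.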
# [2] = qHTS assay to identify small molecule antagonists of the estrogen related receptor (ERR) signaling pathway (AID 1224819;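 further: luminescence from an ERR-driven luciferase reporter measured with One-Glo reagent; series mostly up to about 46 µM; nearly all actives have a fitted effect of over 50% in size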)
# Procedure, shortened: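 qHTS in ERR cells, 2,000/well, 1536 format. Cpd (DMSO) added after 6 h settle, 18 h 37 C. One-Glo luminescence, 30 min RT.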
# [3] = qHTS assay to identify small molecule agonists of the estrogen related receptor (ERR) signaling pathway (AID 1224820)
# Procedure, shortened: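 Cells: ERR line from NTP, 2,000/well. Pre-incubation 6 h, 37 C/5% CO2. Compound (DMSO) pin transfer, 18 h 37 C. One-Glo, 30 min RT, luminescence.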
# [4] = test system: estrogen-related receptor alpha (ERRalpha) with PGC-1alpha coactivator, human; assay: qHTS assay to identify small molecule antagonists of the estrogen related receptor signaling pathway with the pleiotropic PPARgamma coactivator (PGC) (AID 1224821; calls by dose curve;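 further: series mostly up to about 46 µM; lower luminescence signal means antagonism of PGC/ERR signalling; nearly all actives have a fitted effect of over 50% in size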)
# Procedure, shortened: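 Luminescent read-out (One-Glo, 30 min at room temperature) following 18 h treatment of PGC/ERR cells at 37 C with compounds delivered in DMSO. Cells had settled 6 h at 37 C/5% CO2 before dosing.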
# [5] = qHTS assay to identify small molecule agonists of the estrogen related receptor signaling pathway with the pleiotropic PPARgamma coactivator (PGC) (AID 1224823)
# Procedure, shortened: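 Steps: plate PGC/ERR cells at 2,000 cells/well; incubate 6 h, 37 C/5% CO2; pin-transfer compounds (DMSO); incubate 18 h, 37 C; add One-Glo; 30 min RT; read luminescence.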
# [6] = qHTS assay for small molecules that induce genotoxicity in human embryonic kidney cells expressing luciferase-tagged ATAD5 (AID 651632); further: nearly all actives have a fitted effect of over 15% in size
# Procedure, shortened: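 Reporter cells (HEK293T) express luciferase-tagged ATAD5, a protein that accumulates after DNA damage. Treat 16 hr at 37C/5% CO2, add Amplite, wait 30 min at RT, and read luminescence.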
# [7] = qHTS assay for small molecule agonists of the p53 signaling pathway - cell viability (AID 651633; calls by dose curve;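 further: p53RE-bla HCT reporter cells with a stable beta-lactamase p53 reporter; series mostly up to about 83 µM; nearly all actives have a fitted effect of over 30% in size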)
# Procedure, shortened: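 p53RE-bla cells were treated with compound for 16 hours at 37 C. Cytotoxicity was then measured as CellTiter-Glo luminescence after 30 min at room temperature.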
# [8] = qHTS assay for small molecules that induce genotoxicity in human embryonic kidney cells expressing luciferase-tagged ATAD5 - cell viability (AID 651634; calls by dose curve; further: nearly all actives have a fitted effect of over 25% in size)
# Procedure, shortened: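 Seeding of 2,000 HEK293T ATAD5-luciferase cells per well preceded pin-tool compound transfer. Plates sat 15.5 hr at 37C under 5% CO2, then fluorescence was read after 30 min with CellTiter-Fluor.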
# [9] = qHTS assay to test for compound auto fluorescence at 590 nm (red) in HepG2 cells (AID 720674)
# Procedure, shortened: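 Fluorescence at 590 nm emission following 540 nm excitation was recorded from HepG2 wells one hour after compound transfer, with DMSO-only wells as vehicle and Rose Bengal sodium equivalency as the scale.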
# [10] = qHTS assay to test for compound auto fluorescence at 535 nm (green) in HepG2 cells (AID 720675)
# [11] = qHTS assay to test for compound auto fluorescence at 460 nm (blue) in HEK293 cells (AID 720678)
# Procedure, shortened: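 Blue read-out at excitation 405 nm and emission 460 nm follows overnight compound exposure of HEK293 cells at 37C in 5% CO2. Activity is given as auto fluorescence equivalency to triamterene.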
# [12] = qHTS assay to test for compound auto fluorescence at 590 nm (red) in HEK293 cells (AID 720679)
# Procedure, shortened: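 Red channel, Ex/Em 540/590nm; signal expressed as equivalency to Rose Bengal sodium. HEK293, 2,000 cells/well, 10% dialyzed FBS; 23 nL compound pinned after 4-5 hr attachment; overnight 37C/5% CO2 before reading.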
# [13] = qHTS assay to test for compound auto fluorescence at 535 nm (green) in HEK293 cells (AID 720680)
# [14] = qHTS assay to test for compound auto fluorescence at 460 nm (blue) in HEK293 cell free culture (AID 720681)
# Procedure, shortened: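 Compounds were added to cell-free DMEM with 10% FBS and fluorescence read directly. The blue channel used 405 nm excitation and 460 nm emission, with triamterene as the reference fluorophore.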
# [15] = qHTS assay to test for compound auto fluorescence at 535 nm (green) in HEK293 cell free culture (AID 720682)
# Procedure, shortened: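 Fluorescein serves as the green reference fluorophore; each compound's intrinsic emission at 535 nm (excitation 485 nm) is reported as an equivalent amount of that dye, measured in serum-containing DMEM without cells.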
# [16] = qHTS assay to test for compound auto fluorescence at 590 nm (red) in HEK293 cell free culture (AID 720683)
# Procedure, shortened: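 Cell-free wells of DMEM with 10% FBS received compound, and intrinsic fluorescence was read at excitation/emission 540/590 nm. Values expressed as equivalence to Rose Bengal sodium.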
# [17] = qHTS assay to test for compound auto fluorescence at 590 nm (red) in HepG2 cell free culture (AID 720684)
# Procedure, shortened: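 Compound was pinned into wells holding MEM with 10% FBS and no cells, and red fluorescence was read at Ex/Em 540/590 nm. Signal is expressed as auto fluorescence equivalency relative to Rose Bengal sodium.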
# [18] = qHTS assay to test for compound auto fluorescence at 460 nm (blue) in HepG2 cell free culture (AID 720685)
# Procedure, shortened: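 Compound (23 nL) or DMSO pinned into cell-free MEM with 10% FBS; blue fluorescence read at 405/460 nm excitation/emission, expressed as auto-fluorescence equivalency to triamterene.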
# [19] = qHTS assay to test for compound auto fluorescence at 535 nm (green) in HepG2 cell free culture (AID 720686)
# [20] = qHTS assay to test for compound auto fluorescence at 460 nm (blue) in HepG2 cells (AID 720687)
# Procedure, shortened: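 HepG2 cells in MEM with 10% FBS, attached overnight at 37 C, were exposed to compound or DMSO for 1 hr at 37 C, 5% CO2. Blue fluorescence was read at 405/460 nm, with triamterene as reference fluorophore.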
# [21] = qHTS assay to identify small molecule antagonists of the glucocorticoid receptor (GR) signaling pathway - cell viability counter screen (AID 720693); further: nearly all actives have a fitted effect of over 55% in size
# [22] = qHTS assay for identifying genotoxic compounds that show differential cytotoxicity against isogenic chicken DT40 cell lines with known DNA damage response pathways - wild type cell line (AID 743012); further: nearly all actives have a fitted effect of over 60% in size
# Procedure, shortened: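 Using parental DT40 (300 cells/well), compounds delivered in DMSO incubate 40 h at 37 C/5% CO2. CellTiter-Glo reagent then stands 30 min at room temperature, and luminescence gives cell viability.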
# [23] = qHTS assay for identifying genotoxic compounds that show differential cytotoxicity against isogenic chicken DT40 cell lines with known DNA damage response pathways - Rev3 mutant cell line (AID 743014); further: nearly all actives have a fitted effect of over 55% in size
# [24] = qHTS assay for identifying genotoxic compounds that show differential cytotoxicity against isogenic chicken DT40 cell lines with known DNA damage response pathways - Rad54/Ku70 mutant cell line (AID 743015); further: nearly all actives have a fitted effect of over 60% in size
# [25] = qHTS assay to identify small molecule antagonists of the androgen receptor (AR) signaling pathway - cell viability counter screen (AID 743033; further: nearly all actives have a fitted effect of over 45% in size)
# [26] = qHTS assay to identify small molecule antagonists of the androgen receptor (AR) signaling pathway using the MDA cell line - cell viability counter screen (AID 743041; further: nearly all actives have a fitted effect of over 45% in size)
# Procedure, shortened: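 MDA-kb2 AR-luc cells (MMTV-luciferase, AR/GR responsive) treated with compounds plus R1881 agonist for 16 h at 37C. CellTiter-Fluor added at 15.5 h; fluorescence read after 30 min in the same wells.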
# [27] = qHTS assay to identify small molecule antagonists of the thyroid receptor (TR) signaling pathway - cell viability counter screen (AID 743064); further: nearly all actives have a fitted effect of over 50% in size
# Procedure, shortened: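 Fluorescence from CellTiter-Fluor, added after 23.5 h exposure at 37 °C, reported viability of GH3.TRE-Luc cells co-treated with compound and 1 nM T3. Measured in the same wells as the luciferase TR readout.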
# [28] = test system: thyroid hormone receptor (rat, GH3 cells); assay: qHTS assay to identify small molecule agonists of the thyroid receptor (TR) signaling pathway (AID 743066; calls by dose curve)
# [29] = biological target: Estrogen receptor (Homo sapiens) (UniProt P03372); assay: qHTS assay to identify small molecule antagonists of the estrogen receptor alpha (ER-alpha) signaling pathway (AID 743069; active means well fitted curve in the direction sought with a large enough effect in the signal ratio in the repeat runs, not every such curve was filed as active; the % refers to the signal ratio)
# Procedure, shortened: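 HEK293 ER-alpha-UAS-bla GripTite cells, held overnight in 2% charcoal-stripped FBS, 5,000 cells/well, preincubated 4 h, then compound plus 17beta-estradiol for 18 h at 37C. Beta-lactamase read by LiveBLAzer B/G FRET substrate, 2 h at room temperature.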
# [30] = qHTS assay to identify small molecule antagonists of the estrogen receptor alpha (ER-alpha) signaling pathway - cell viability counter screen (AID 743074; calls by dose curve;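 further: HEK293 cells carrying ER-alpha-UAS-bla reporter stimulated with 17beta-estradiol; nearly all actives have a fitted effect of over 45% in size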)
# [31] = biological target: Estrogen receptor (Homo sapiens) (UniProt P03372); assay: qHTS assay to identify small molecule agonists of the estrogen receptor alpha (ER-alpha) signaling pathway (AID 743075; calls by dose curve)
# [32] = biological target: Estrogen receptor (Homo sapiens) (UniProt P03372); assay: qHTS assay to identify small molecule agonists of the estrogen receptor alpha (ER-alpha) signaling pathway using the BG1 cell line (AID 743079); further: potency means the concentration at half of the fitted maximal effect; nearly all actives have a fitted effect of over 20% in size
# [33] = qHTS assay to identify small molecule antagonists of the estrogen receptor alpha (ER-alpha) signaling pathway using the BG1 cell line (AID 743080; calls by dose curve;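 further: BG1 cells stimulated with 17beta-estradiol alongside compound; series mostly up to about 70 µM; nearly all actives have a fitted effect of over 25% in size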)
# Procedure, shortened: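 Luminescence from a 4×ERE-luciferase reporter in BG1-Luc-4E2 cells served as read-out. Cells, pre-cultured 5 days in stripped-serum phenol-red-free medium, were exposed to compound with 17beta-estradiol co-stimulation for 21.5 h at 37 C.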
# [34] = qHTS assay to identify small molecule antagonists of the estrogen receptor alpha (ER-alpha) signaling pathway using the BG1 cell line - cell viability counter screen (AID 743081);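 further: compound given together with 17beta-estradiol as the ER stimulus; series mostly up to about 70 µM; nearly all actives have a fitted effect of over 45% in size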
# [35] = biological target: Aromatase (Homo sapiens) (UniProt P11511); assay: qHTS assay to identify aromatase inhibitors (AID 743083); further: series mostly up to about 70 µM; nearly all actives have a fitted effect of over 55% in size
# [36] = qHTS assay to identify aromatase inhibitors - cell viability counter screen (AID 743084);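 further: cells stimulated with testosterone during compound exposure; nearly all actives have a fitted effect of over 55% in size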
# [37] = biological target: Aryl hydrocarbon receptor (Homo sapiens) (UniProt P35869); assay: qHTS assay to identify small molecule that activate the aryl hydrocarbon receptor (AhR) signaling pathway (AID 743085);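 further: HG2L7.5c1 human HepG2 liver cells with stably integrated DRE-driven firefly reporter; series mostly up to about 70 µM; nearly all actives have a fitted effect of over 15% in size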
# Procedure, shortened: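 Cell line HG2L7.5c1 (human hepatoma, 20× DRE-luc). Plated, 5 h 37C, compound/DMSO added, 24 h 37C. CellTiter-Fluor 30 min 37C → fluorescence; then ONE-Glo 30 min RT → luminescence.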
# [38] = qHTS assay to identify small molecule that activate the aryl hydrocarbon receptor (AhR) signaling pathway - cell viability counter screen (AID 743086)
# Procedure, shortened: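 HepG2-AhR-luc (HG2L7.5c1) cells, 4000/well, treated 24 h at 37 C with compound; viability measured as CellTiter-Fluor fluorescence after 30 min in the same wells as the luciferase read.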
# [39] = biological target: Peroxisome proliferator-activated receptor gamma (Homo sapiens) (UniProt P37231); assay: qHTS assay to identify small molecule agonists of the peroxisome proliferator-activated receptor gamma (PPARg) signaling pathway (AID 743094; active means well fitted activation curve with a large enough effect in the signal ratio in the repeat runs, not every such curve was filed as active; the % refers to the signal ratio)
# Procedure, shortened: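 Following 5 h plating at 37C, PPARg-bla HEK293H cells receive compound or DMSO for 17 h; fluorescence intensity is recorded after LiveBLAzer B/G loading for 1 h at room temperature.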
# [40] = qHTS assay to identify small molecule antagonists of the estrogen related receptor signaling pathway with the pleiotropic PPARgamma coactivator (PGC) cell viability counter screen (AID 1224822; further: series mostly up to about 46 µM)
# Procedure, shortened: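 Compounds in DMSO, with positive and negative controls, were applied to PGC/ERR cells (2,000/well) and left 17.5 h at 37 C before CellTiter-Fluor detection.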
# [41] = qHTS assay to identify small molecule phospholipidosis (PLD) inducers (AID 1259344; active means well fitted curve in the direction sought with a large enough effect; an effect the other way counts as inactive or inconclusive)
# Procedure, shortened: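 HepG2 cells, 900/well, treated with compound plus LipidTOX Red for 24 h at 37 C; amiodarone positive and DMSO negative controls. Fixed with paraformaldehyde/Hoechst, then high-content imaging scored LipidTOX pit count and integrated intensity per well and per cell.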
# [42] = biological target: Nuclear receptor subfamily 1 group I member 2 (Rattus norvegicus) (UniProt Q9R1A7); assay: Rat pregnane X receptor (rPXR) activation by small molecules, qHTS assay (AID 1346983); settings: rPXR luciferase reporter cells, One-Glo luminescence, 24 h; max activation: stronger effect = higher value; further: nearly all actives have a fitted effect of over 20% in size
# Procedure, shortened: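 Cell-based rPXR activation assay: rPXR cells, 2,000 per well, rested 5hr at 37 C, then exposed to compounds in DMSO for 24 hr at 37 C. Luciferase activity read by One-Glo luminescence after 30 min at room temperature.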
# Sequence of Estrogen receptor (Homo sapiens) (P03372 whole entry, looked up): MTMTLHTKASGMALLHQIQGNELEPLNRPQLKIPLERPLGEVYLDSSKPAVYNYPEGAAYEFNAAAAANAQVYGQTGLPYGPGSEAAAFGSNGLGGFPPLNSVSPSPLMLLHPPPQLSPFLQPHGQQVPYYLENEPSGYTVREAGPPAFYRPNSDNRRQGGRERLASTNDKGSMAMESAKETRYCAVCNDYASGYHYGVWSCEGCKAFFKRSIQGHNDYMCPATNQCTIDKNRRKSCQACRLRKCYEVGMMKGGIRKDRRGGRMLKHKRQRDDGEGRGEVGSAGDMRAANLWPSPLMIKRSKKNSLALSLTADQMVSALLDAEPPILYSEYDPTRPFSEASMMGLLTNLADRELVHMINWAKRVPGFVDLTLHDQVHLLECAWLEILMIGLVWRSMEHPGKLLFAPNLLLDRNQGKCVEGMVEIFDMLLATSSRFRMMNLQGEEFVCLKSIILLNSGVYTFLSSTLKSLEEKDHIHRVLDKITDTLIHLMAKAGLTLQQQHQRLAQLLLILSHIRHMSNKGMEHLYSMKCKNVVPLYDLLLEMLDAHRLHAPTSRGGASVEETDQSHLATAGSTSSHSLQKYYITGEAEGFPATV
# Sequence of Nuclear receptor subfamily 1 group I member 2 (Rattus norvegicus) (Q9R1A7 whole entry, looked up): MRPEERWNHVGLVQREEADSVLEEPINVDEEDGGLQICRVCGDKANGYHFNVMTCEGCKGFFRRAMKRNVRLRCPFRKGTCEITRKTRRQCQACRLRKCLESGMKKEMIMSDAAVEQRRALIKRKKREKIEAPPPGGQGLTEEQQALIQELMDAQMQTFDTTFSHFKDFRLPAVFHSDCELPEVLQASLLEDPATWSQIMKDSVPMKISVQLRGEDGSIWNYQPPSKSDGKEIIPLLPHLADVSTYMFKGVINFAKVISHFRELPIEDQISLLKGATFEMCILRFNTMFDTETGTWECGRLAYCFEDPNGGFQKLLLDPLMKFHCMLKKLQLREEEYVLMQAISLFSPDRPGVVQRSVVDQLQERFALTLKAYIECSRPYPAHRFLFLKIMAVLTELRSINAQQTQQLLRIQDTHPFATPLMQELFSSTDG
# Sequence of Aryl hydrocarbon receptor (Homo sapiens) (P35869 whole entry, looked up): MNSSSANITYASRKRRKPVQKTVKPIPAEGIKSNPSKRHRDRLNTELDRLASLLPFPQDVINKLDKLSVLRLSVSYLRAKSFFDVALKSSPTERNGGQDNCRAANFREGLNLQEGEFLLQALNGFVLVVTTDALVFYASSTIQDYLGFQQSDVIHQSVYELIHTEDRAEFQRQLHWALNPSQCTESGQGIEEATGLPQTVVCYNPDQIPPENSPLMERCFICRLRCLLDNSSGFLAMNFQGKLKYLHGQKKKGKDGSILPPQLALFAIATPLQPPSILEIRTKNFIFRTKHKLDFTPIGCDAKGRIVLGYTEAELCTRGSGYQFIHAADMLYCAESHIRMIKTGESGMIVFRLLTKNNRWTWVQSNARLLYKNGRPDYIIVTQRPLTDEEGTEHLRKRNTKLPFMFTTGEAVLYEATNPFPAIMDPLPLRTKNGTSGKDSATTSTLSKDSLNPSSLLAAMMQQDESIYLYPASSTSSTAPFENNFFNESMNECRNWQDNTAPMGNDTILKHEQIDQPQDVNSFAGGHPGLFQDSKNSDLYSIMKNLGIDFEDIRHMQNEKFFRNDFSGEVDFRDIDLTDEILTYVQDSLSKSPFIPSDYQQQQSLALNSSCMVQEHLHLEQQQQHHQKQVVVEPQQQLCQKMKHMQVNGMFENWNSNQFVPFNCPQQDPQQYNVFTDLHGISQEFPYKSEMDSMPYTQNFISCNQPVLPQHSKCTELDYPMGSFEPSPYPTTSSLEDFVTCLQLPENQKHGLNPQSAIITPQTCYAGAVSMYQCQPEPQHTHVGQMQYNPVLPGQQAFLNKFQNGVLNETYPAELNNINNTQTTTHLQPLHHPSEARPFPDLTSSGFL
# Sequence of Aromatase (Homo sapiens) (P11511 whole entry, looked up): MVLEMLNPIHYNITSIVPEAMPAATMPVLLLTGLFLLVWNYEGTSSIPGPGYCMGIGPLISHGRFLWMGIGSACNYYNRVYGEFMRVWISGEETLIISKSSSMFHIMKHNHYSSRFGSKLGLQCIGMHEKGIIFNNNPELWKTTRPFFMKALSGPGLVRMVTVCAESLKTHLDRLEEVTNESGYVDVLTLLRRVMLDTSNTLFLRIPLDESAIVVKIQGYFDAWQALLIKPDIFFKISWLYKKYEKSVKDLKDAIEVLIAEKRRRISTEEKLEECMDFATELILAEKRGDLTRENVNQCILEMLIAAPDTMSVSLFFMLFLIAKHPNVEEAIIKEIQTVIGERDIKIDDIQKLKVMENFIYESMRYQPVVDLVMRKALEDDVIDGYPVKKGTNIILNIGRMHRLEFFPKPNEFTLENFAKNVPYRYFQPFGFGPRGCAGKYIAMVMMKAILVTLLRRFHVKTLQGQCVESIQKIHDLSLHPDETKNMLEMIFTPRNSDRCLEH
# Sequence of Peroxisome proliferator-activated receptor gamma (Homo sapiens) (P37231 whole entry, looked up): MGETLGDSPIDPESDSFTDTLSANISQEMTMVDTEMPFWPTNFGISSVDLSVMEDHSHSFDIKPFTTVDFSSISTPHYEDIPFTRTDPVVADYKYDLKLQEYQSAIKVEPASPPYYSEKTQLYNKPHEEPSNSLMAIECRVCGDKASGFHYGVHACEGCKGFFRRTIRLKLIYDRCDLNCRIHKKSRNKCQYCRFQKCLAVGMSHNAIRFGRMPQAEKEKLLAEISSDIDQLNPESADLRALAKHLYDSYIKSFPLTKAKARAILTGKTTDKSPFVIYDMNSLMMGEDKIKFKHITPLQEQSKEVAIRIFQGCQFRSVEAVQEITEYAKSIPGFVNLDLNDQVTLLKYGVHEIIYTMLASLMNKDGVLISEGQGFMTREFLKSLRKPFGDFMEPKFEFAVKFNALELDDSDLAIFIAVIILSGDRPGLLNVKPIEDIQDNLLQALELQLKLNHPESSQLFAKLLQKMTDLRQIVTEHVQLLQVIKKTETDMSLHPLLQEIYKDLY
compound,measurement,setting,value
NC1CCc2cc(O)c(O)cc2C1 (configuration not stated),Potency,[1],inactive
same,Potency,[2],inactive
same,Potency,[3],inactive
same,Potency,[4],inactive
same,Potency,[5],inactive
c1ccc2sc(C3(N4CCCCC4)CCCCC3)cc2c1,Potency,[1],inactive
same,Potency,[2],inactive
same,Potency,[3],inactive
same,Potency,[4],inactive
same,Potency,[5],inactive
c1ccc(C2(c3ccccc3)CC2C2=NCCN2)cc1 (configuration not stated),Potency,[6],inactive
same,Potency,[7],inactive
same,Potency,[8],inactive
same,outcome,[9],inactive
same,Potency,[10],inactive
same,Potency,[11],inactive
same,outcome,[12],inactive
same,Potency,[13],inactive
same,Potency,[14],inactive
same,Potency,[15],inactive
same,outcome,[16],inactive
same,outcome,[17],inactive
same,Potency,[18],inactive
same,Potency,[19],inactive
same,Potency,[20],inactive
same,Potency,[21],inactive
same,Potency,[22],inactive
same,Potency,[23],inactive
same,Potency,[24],inactive
same,Potency,[25],inactive
same,Potency,[26],inactive
same,Potency,[27],inactive
same,Potency,[28],inactive
same,Potency,[29],inactive
same,Potency,[30],inactive
same,Potency,[31],inactive
same,Potency,[32],0.7 nM (active)
same,Potency,[33],inactive
same,Potency,[34],inactive
same,Potency,[35],inactive
same,Potency,[36],inactive
same,Potency,[37],inactive
same,Potency,[38],inactive
same,Potency,[39],inactive
same,Potency,[1],inactive
same,Potency,[2],inactive
same,Potency,[3],inactive
same,Potency,[4],inactive
same,Potency,[40],inactive
same,Potency,[5],inactive
same,Potency,[41],inactive
same,max activation,[42],-1.58%
